VDR inhibitor – blocks the human vitamin D receptor; 400,000 tested, 0.93% active; AID 504847; VDR-SRC2-3 peptide fluorescence polarization, 2 h; P11473; Potency, µM, usual class: inhibitors
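Reagent solutions, kept cold and dark, are dispensed first; compounds are then pinned in at 23 nl, plates briefly spun, and incubated 2 h at ambient temperature. Inhibition of VDR–SRC2-3 peptide binding is read by fluorescence polarization.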
PI5P4Ka inh – PI5P4K alpha (human) kinase inhibition. P48426. PI5P4Kalpha enzyme, ADP-Glo luminescence, 60 min; hits give low values. max response, %. 330,000 tested, 1.2% active. AID 652105; active means max response of -50% or lower; inconclusive means between -30% and -50%; inactive means -30% or higher; further: value at the top dose of about 77 µM
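Enzyme plus substrate dispensed, test compounds pinned in, then ATP (5 microM final) added. After 60 min at RT, ADP-Glo reagent 1 for 45 min and reagent 2 for 30 min preceded luminescence imaging.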
PLK1 PBD block – blocks phosphopeptide binding to human PLK1 polo-box domain; P53350; Plk1 PBD binding of FITC phosphopeptide, fluorescence polarization; Potency, µM, actives largely listed as inhibitors; 360,000 tested, 2.8% active; AID 720504; further: series mostly up to about 57 µM; nearly all actives have a fitted effect of over 65% in size
Target sequence (P53350 whole entry, looked up, the tested form may be a part): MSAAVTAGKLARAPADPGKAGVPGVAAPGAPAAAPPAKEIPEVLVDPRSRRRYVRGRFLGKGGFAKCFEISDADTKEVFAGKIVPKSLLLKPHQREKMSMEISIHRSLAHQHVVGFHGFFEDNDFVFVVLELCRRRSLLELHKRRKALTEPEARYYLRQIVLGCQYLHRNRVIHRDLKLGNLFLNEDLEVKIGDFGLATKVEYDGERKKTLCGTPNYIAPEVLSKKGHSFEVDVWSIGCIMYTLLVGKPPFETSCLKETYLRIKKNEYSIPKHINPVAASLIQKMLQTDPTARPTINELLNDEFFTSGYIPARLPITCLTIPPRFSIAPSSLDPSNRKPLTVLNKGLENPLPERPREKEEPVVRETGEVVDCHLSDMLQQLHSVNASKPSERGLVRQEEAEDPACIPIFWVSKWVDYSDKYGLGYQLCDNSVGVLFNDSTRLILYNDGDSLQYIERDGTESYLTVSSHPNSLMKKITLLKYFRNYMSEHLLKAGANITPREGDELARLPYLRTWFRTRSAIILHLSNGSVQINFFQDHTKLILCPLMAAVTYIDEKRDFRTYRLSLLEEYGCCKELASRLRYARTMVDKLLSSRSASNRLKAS
Rango complex inh – inhibitors of Rango-importin beta complex formation; Rango CFP/YFP FRET sensor + importin beta, 45 min; AID 540263; Potency, µM (series often up to 92.2 µM); Q14974; 340,000 tested, 0.031% active; calls by dose curve; further: nearly all actives have a fitted effect of over 15% in size
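Inhibition scored from the CFP 486 nm/YFP 530 nm FRET ratio 45 min after adding 0.125 microM importin beta to 50 nM Rango biosensor preincubated 5 min with compound (room temperature, PBS with DTT, Tween-20, BSA). No-importin wells as positive control.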
Rango dissoc inh – inhibition of RanGTP-driven Rango-importin beta dissociation; Biochemical FRET Rango-importin beta, RanGTP-induced dissociation; Potency, µM (doses to about 46.1 µM); 340,000 tested, 0.071% active; AID 540253; calls by dose curve; further: nearly all actives have a fitted effect of over 45% in size
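Quantitative HTS using a FRET biosensor: 0.1 uM Rango, 0.25 uM importin beta, 0.6 uM Ran, 2 mM GTP, 0.2 uM RCC1 final, PBS with DTT, Tween-20 and BSA. Post-read taken 45 min after Ran addition.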
GCN5L2 inh – blocks human GCN5L2 histone acetyltransferase; Q92830; GCN5L2 HAT assay, ThioGlo1 CoA-SH fluorescence; Potency, µM (top dose mostly 58.9 µM), usual class: inhibitors; 390,000 tested, 0.21% active; AID 504327
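Compounds, pin-transferred from DMSO stocks, meet 20nM GCN5L2 for 15 min before the reaction begins with H3(1-25) peptide (75uM) and acetyl-CoA (70uM). Thiol-reactive ThioGlo1 reports CoA release over 20 min at room temperature.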
Hits are given with their value; 0 = inactive; ? = inconclusive; - = no result shown; [ ] = remark or other dose. A selection: hits, their analogues and other compounds. The true share with any hit is near 3.6%. Unless noted, the call rests on the fitted dose curve; in most records, active means well fitted curve in the direction sought with a large enough effect; inconclusive means small, poorly fitted or top-dose-only effect, or another doubt; inactive means no such curve, though single readings can be large; an effect the other way counts as inactive or inconclusive.

SMILES	VDR inhibitor	PI5P4Ka inh	PLK1 PBD block	Rango complex inh	Rango dissoc inh	GCN5L2 inh
CC(C)CN(CCCNC(=O)CC1Oc2ccccc2NC1=O)CC(C)C (stereo unspecified)	0	-	0	0	0	0
Cc1ccccc1OC(=O)CSc1nnc(-c2ccc3c(c2)OCO3)o1	0	-	-	-	-	0
COc1ccc(NC(=O)CSc2ncc3c(n2)-c2cc(Cl)ccc2N(Cc2ccccc2F)S3(=O)=O)cc1	0	-	-	-	-	0
Cc1ccc(OC(C)C(=O)N2CCN(c3ccccn3)CC2)cc1 (stereo unspecified)	0	?	26.7µM	0	0	-
CCOC(=O)C(NC(=O)c1cccc(Cl)c1)(Nc1sc2c(c1C(N)=O)CCC2)C(F)(F)F (stereo unspecified)	0	0	27µM	?	0	0
CCC(C)NC(=O)C1c2ccccc2C(=O)N1Cc1cc(OC)ccc1OC (stereo unspecified)	0	-	0	0	0	0
O=C(/C=C/c1ccccc1)c1cc(Br)ccc(=O)c1O	22µM	0	27µM	0	0	0
O=C(CN1C(=O)S/C(=C/c2ccncc2)C1=O)Nc1ccccc1	0	0	0	0	0	0
COc1ccc(-n2nc3c(N4CCCC(C(=O)NCc5ccc(C)cc5)C4)nnc(C)c3c2C)cc1 (stereo unspecified)	0	-	-	-	-	0
O=C(NC(NC(=S)Nc1ccc(F)c([N+](=O)[O-])c1)C(Cl)(Cl)Cl)C(c1ccccc1)c1ccccc1 (stereo unspecified)	0	-	-	-	-	0
CCCC[C@H](NC(C)=O)C(=O)N[C@@H](CCC(=O)O)C(=O)N[C@@H](Cc1cnc[nH]1)C(=O)N[C@H](Cc1ccccc1)C(=O)N[C@@H](CCCN=C(N)N)C(=O)N[C@H](Cc1c[nH]c2ccccc12)C(=O)NCC(N)=O	0	-	-	-	-	0
COc1cc(/C=C2\C(=O)N(c3ccccc3)N=C2C)ccc1Oc1ccc([N+](=O)[O-])cc1[N+](=O)[O-]	?	0	3.77µM	0	0	0
CCc1nnc(NS(=O)(=O)c2ccc(NC(=S)NC(=O)/C=C/c3ccc(F)cc3)cc2)s1	?	?	17µM	0	0	0
CCCN1CCC(=O)N(C(CSc2ccc(Br)cc2)CC(C)C)CC1 (stereo unspecified)	0	-	-	-	-	-
COCC(C)NC(=O)CCS(=O)(=O)c1nc(-c2ccc(OC)cc2)cc(C(F)(F)F)n1 (stereo unspecified)	79.4µM	0	?	0	0	0
O=C(/C=C/c1cccc(Cl)c1)c1ccc([N+](=O)[O-])o1	?	-51.1	6.7µM	0	0	?
CN(C)CCNc1ccc2nnn3c4ccc(O)cc4c(=O)c1c23	0	0	0	0	0	-
CCN(C(=O)CSc1nc2ccccc2c(=O)n1Cc1ccc(C)cc1)C1CCS(=O)(=O)C1 (stereo unspecified)	0	0	0	0	0	?
Cc1ccc(N(C(C)C(=O)Nc2ccccc2C(=O)N2CCOCC2)S(C)(=O)=O)cc1C (stereo unspecified)	0	0	0	0	0	0
CC(C)c1ccc(NC(=O)CN2C(=O)COc3ccc(S(=O)(=O)N4CCCCC4)cc32)cc1	0	-	-	-	-	0
CCCNC(=O)c1nc(C)n(-c2ccc([N+](=O)[O-])cc2)n1	0	0	27µM	0	0	0
O=[N+]([O-])c1ccccc1N/N=C\c1ccccc1Cl	0	0	0	0	0	0
O=[N+]([O-])c1cccc(-c2nnc3n2CCCCC3)c1	?	0	0	0	0	0
Cc1ccc2c(c1)C(c1ccc(F)cc1)N(C(=O)c1ccc(OC(C)C)cc1)CC(=O)N2 (stereo unspecified)	0	-	-	-	-	0
CC(=O)Nc1sc(N/N=C\c2ccccc2Cl)nc1-c1cccs1	?	0	0	?	0	0
SMILES	VDR inhibitor	PI5P4Ka inh	PLK1 PBD block	Rango complex inh	Rango dissoc inh	GCN5L2 inh
Cc1[nH]n2cnnc2c(=O)c1Br	0	-51.2	0	0	0	?
Cc1ccc(NC(=O)C(c2ccc(Cl)cc2)N2CCCCC2)cc1 (stereo unspecified)	0	0	0	0	0	2.24µM
COc1ccc(NC(=O)CNC(=O)Cn2cnc3sc4c(c3c2=O)CCCC4)cc1OC	0	0	0	0	0	0
S=c1[nH]nc(-c2ccc(Cl)cc2)n1/N=C/C=C/c1ccco1	0	?	26.7µM	0	0	0
CN(Cc1c(C(=O)N/N=C/c2ccccc2)nnn1-c1nonc1N)C1CCCCC1	?	0	30µM	0	0	0
COCc1ccc(O)c2ncccc12	0	0	0	0	0	0[0.501 µM]
COc1cc(C=NCc2ccccc2)ccc1O	-	0	0	-	-	-
COc1ccc2c(c1)C(=O)[C@H](OC(=O)NCc1ccco1)[C@@H](c1ccc(OC)c(Br)c1)O2	56.2µM	-	-	-	-	-
Nc1ccc(S(=O)(=O)N2CCOCCOCCOCCOCCOCC2)cc1	0	0	?	0	0	0
CCCN(Cc1cc2cc(C)ccc2[nH]c1=O)C(=O)c1ccccn1	?	?	18.9µM	0	0	0
O=C(CCl)NC1CCCc2ccccc21 (stereo unspecified)	0	?	26.7µM	0	0	0
N#Cc1c(N2CCN(c3ccc(F)cc3)CC2)nc(N)c2c(N)nc3c(c12)CC(=O)N3C1CC1	0	-50.3	0	?	0	0
COc1ccc(CCNC(=O)Cn2c(=O)c3cccn3c3ccccc32)cc1OC	0	-	-	-	-	0
Cc1ccc(S(=O)(=O)N2CCC(c3nc(-c4cccs4)nc4ccccc34)CC2)cc1	0	-	-	-	-	-
CC(C)NC(=O)Cn1ccc2cc(S(=O)(=O)N3CCCCCC3)ccc21	0	-	-	-	-	0
CCOC(=O)c1cc(C)[nH]c(=S)c1C#N	0	?	27µM	0	0	0
CCOc1ccccc1N=CC1=C(O)CC(c2ccccc2)CC1=O (stereo unspecified)	0	0	0	?	?	0
Cc1ccc(Cn2c(S(=O)(=O)O)nc3ccccc32)cc1	?	0	24µM	0	0	0
CC1=NN(C(N)=S)C(=O)C1N=Nc1c(Cl)cc([N+](=O)[O-])cc1Cl (stereo unspecified)	?	-57	?	0	0	0
O=C(O)CSc1nnc(CNc2cccc(C(F)(F)F)c2)n1Cc1ccco1	0	-71.1	0	0	0	0
CC(C)NC(=O)COC(=O)CNC(=O)c1cc(Cl)cc([N+](=O)[O-])c1	0	0	30µM	0	0	0
Cc1ccccc1NCc1ccc(O)c2ncccc12	?	-	2.99µM	0	0	0
Cc1ccc(-c2nnn(CC(=O)NCC3COCCO3)n2)o1 (stereo unspecified)	0	0	30µM	0	0	0
COc1ccccc1-c1noc(-c2ccc(NC3CCCC3)c([N+](=O)[O-])c2)n1	0	-	-	-	-	0
CN(NC(=O)Nc1ccccc1)c1cnn(C)c(=O)c1Cl	0	0	0	0	0	?
SMILES	VDR inhibitor	PI5P4Ka inh	PLK1 PBD block	Rango complex inh	Rango dissoc inh	GCN5L2 inh
CCN(CC)c1ccc(NC(=O)c2cccn2-c2nnc(N3CCCCC3)s2)c(C)c1	?	-	-	-	-	0
CN(Cc1ccco1)c1ccnc(-c2ccoc2)n1	44.7µM	-	-	-	-	?
O=C1OC(c2ccccc2)=NC12CC2c1ccc(Cl)cc1 (stereo unspecified)	25µM	0	1.9µM	0	0	0
Cc1ccc(NC(=O)c2ccc(Cl)cc2Cl)c(C(=O)c2ccccc2)c1	0	-	-	-	-	0
COc1cccc2c(C)nc(Nc3nc(CSc4nnc(C)s4)cc(=O)[nH]3)nc12	79.4µM	0	23.8µM	0	0	0
CCOc1ccc2ncc3c(-c4ccccc4)nn(CC(=O)Nc4cccc(F)c4)c3c2c1	0	-	-	-	-	0

Screens as filed in PubChem BioAssay.
